Each structure is given as a SMILES string. About 83,000 compounds went through this panel and 20% of them were active in at least one assay; those are over-represented in the sample as a whole.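 In brief: 96-well plates, 48 h treatment, single concentration, percent growth endpoint.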 Unmarked numbers belong to inactive results. Calls of active or inactive are those of the source. The calls were made as follows: active = growth percent below 10; inactive = the rest.

Among the test systems are SK-MEL-2 melanoma; EKVX NSCLC; SN12C renal; UO-31 renal; TK-10 renal; ACHN renal; CAKI-1 renal; A498 renal; CCRF-CEM leukemia; MOLT-4 leukemia.
Common to all, as to assay: NCI-60 one-dose screen, 48 h (100 = growth as untreated, 0 = no growth, -100 = all killed)
Common to all, as to details: 10 µM unless noted

Consider `O=C(CCSc1nnc2n(Cc3ccccc3)c(=O)c3c4c(sc3n12)CCCC4)N1CCN(c2ccccc2)CC1`, for which the growth in the assay with SK-MEL-2 melanoma was 99.1%; in the assay with EKVX NSCLC, 91.8%; with SN12C renal, 94.8%; in the assay on UO-31 renal it was 94.5%; with TK-10 renal, 101%; with ACHN renal, 93.2%. Besides, the growth is 92.8% in the assay on CAKI-1 renal, 106% in the assay on A498 renal, 127% in the assay with CCRF-CEM leukemia and 111% in the assay on MOLT-4 leukemia.
In the case of `COc1ccc(N2CCC(=S)NC2=S)cc1`, the growth is 115% in the assay on SK-MEL-2 melanoma; 104% with EKVX NSCLC; 98% in the assay on SN12C renal; 84.3% in the assay with UO-31 renal; 96% with TK-10 renal; 104% with ACHN renal. Further, the growth with CAKI-1 renal is 85%; in the assay on A498 renal, 108%; in the assay on CCRF-CEM leukemia, 102%; in the assay with MOLT-4 leukemia, 98.9%.
In the case of `NNCCc1ccc(NC(=O)CCCc2ccc(C(=O)Nc3ccccc3N)cc2)cc1`, the growth in the assay on SK-MEL-2 melanoma was 42.6%; with EKVX NSCLC, 81.7%; in the assay on SN12C renal, 80.1%; with UO-31 renal, 69.5%; with TK-10 renal, 32.5%; with ACHN renal, 89.2%. The growth was 80.6% in the assay with CAKI-1 renal, 60.9% in the assay on A498 renal, 0.638% (active) in the assay with CCRF-CEM leukemia and 27.9% with MOLT-4 leukemia.
Take `O=C1/C(=C/c2ccc(O)c(O)c2)COc2ccc(-c3ccccc3)cc21`: the growth is 59% in the assay on SK-MEL-2 melanoma; 78.8% in the assay with EKVX NSCLC; 13.9% in the assay with SN12C renal; -64.6% (active) in the assay with UO-31 renal; 25.8% in the assay with TK-10 renal; 15.3% in the assay on ACHN renal. Further, the growth was 4.86% (active) in the assay on CAKI-1 renal, 30.7% with A498 renal, 16.2% with CCRF-CEM leukemia and 10.9% in the assay with MOLT-4 leukemia.
`CCNc1nc(O)c(/C=C2\C=Nc3ncccc32)s1`: the growth was -48.7% (active) with SK-MEL-2 melanoma; 14.1% with EKVX NSCLC; 12.6% with SN12C renal; 7.47% (active) in the assay on UO-31 renal; -3.75% (active) in the assay on TK-10 renal; 0.663% (active) with ACHN renal. The growth in the assay on CAKI-1 renal was 20.6%; in the assay with A498 renal, -54.2% (active); with CCRF-CEM leukemia, 3.01% (active); with MOLT-4 leukemia, -6% (active).
For `CCN(CC)CCCN1C(=O)c2c(c(C)c3c(oc4ccc(O)cc43)c2C)C1=O`, the growth is 94.7% in the assay with SK-MEL-2 melanoma; 101% in the assay on EKVX NSCLC; 63.4% in the assay on SN12C renal; 63.7% with UO-31 renal; -27.4% (active) in the assay with TK-10 renal; 25.9% in the assay on ACHN renal. Also, the growth was 82.4% in the assay on CAKI-1 renal, 94.8% in the assay on A498 renal, -19.7% (active) in the assay with CCRF-CEM leukemia and 83.2% with MOLT-4 leukemia.
Take `Cn1c2c(c3ccc(Cl)c(Cl)c31)C(C#N)C(C)(C)NC2=O` (stereo not given): the growth was 45.2% with SK-MEL-2 melanoma; 84.9% with EKVX NSCLC; 93.6% in the assay with SN12C renal; 110% in the assay on UO-31 renal; 82.3% in the assay on TK-10 renal; 80.1% in the assay on ACHN renal. For the same molecule, the growth was 63.4% in the assay with CAKI-1 renal, -14.9% (active) in the assay with A498 renal, 87.9% with CCRF-CEM leukemia and 59.4% with MOLT-4 leukemia.
In the case of `COc1ccc(C2=CN3CC=CC3CC2=O)cc1` (stereo not given), the growth is 96.2% in the assay on SK-MEL-2 melanoma; 87.3% with EKVX NSCLC; 109% in the assay on SN12C renal; 103% in the assay on UO-31 renal; 82.5% with TK-10 renal; 102% in the assay with ACHN renal. Also, the growth in the assay on CAKI-1 renal is 95.8%; in the assay on A498 renal it was 111%; in the assay on CCRF-CEM leukemia it was 106%; in the assay with MOLT-4 leukemia, 96%.
For the molecule `CN(C)c1ccc(-c2nc(-c3ccccc3)c(-c3ccccc3)[nH]2)cc1`, the growth is 83.9% with SK-MEL-2 melanoma; 61.1% in the assay on EKVX NSCLC; 92.9% in the assay on SN12C renal; 84.8% with UO-31 renal; 99.6% with TK-10 renal; 94% in the assay with ACHN renal. For the same molecule, the growth with CAKI-1 renal is 84.6%; in the assay with A498 renal it was 82.4%; in the assay on CCRF-CEM leukemia, 90%; in the assay with MOLT-4 leukemia it was 83.4%.
Take `COc1cccc(-c2cc(-c3cccc(Cl)c3)c(C#N)c(=O)[nH]2)c1`: the growth is 60.8% with SK-MEL-2 melanoma; 90.4% with EKVX NSCLC; 85.2% in the assay on SN12C renal; 71.5% in the assay with UO-31 renal; 95.9% with TK-10 renal; 94.2% in the assay with ACHN renal. The growth with CAKI-1 renal is 64.9%; with A498 renal, 45.8%; in the assay on CCRF-CEM leukemia, 28.2%; with MOLT-4 leukemia it was 64.8%.
Regarding `COC(=O)/C=C1/SC(=Nc2ccc([N+](=O)[O-])cc2)N(CCc2c[nH]c3ccc(O)cc23)C1=O`, the growth in the assay on SK-MEL-2 melanoma was 39.7%; in the assay with EKVX NSCLC it was 64.7%; in the assay with SN12C renal, 45.8%; in the assay on UO-31 renal, 53.5%; in the assay with TK-10 renal, 85.2%; in the assay with ACHN renal, 53.4%. The growth is 71.4% in the assay on CAKI-1 renal, 80.5% in the assay on A498 renal, 10.9% with CCRF-CEM leukemia and 10.9% in the assay on MOLT-4 leukemia.
Regarding `CCNc1ccc(-c2nc3ccccc3n3cccc23)cc1`, the growth in the assay with SK-MEL-2 melanoma was 87.9%; in the assay on EKVX NSCLC, 71%; in the assay on SN12C renal, 78%; in the assay with UO-31 renal, 51.6%; in the assay with TK-10 renal, 82.7%; in the assay with ACHN renal it was 73.9%. The growth in the assay on CAKI-1 renal was 57%; in the assay on A498 renal, 62.5%; in the assay with CCRF-CEM leukemia it was 68.2%; in the assay with MOLT-4 leukemia, 71.2%.
As for `N#Cc1ccc(O)c(C2=NCC(Cc3ccccc3)O2)c1` (stereo not given), the growth was 38.8% in the assay on SK-MEL-2 melanoma; 45% in the assay on EKVX NSCLC; 51.9% with SN12C renal; 22% in the assay with UO-31 renal; 51.4% with TK-10 renal; 38.6% with ACHN renal. Besides, the growth with CAKI-1 renal is 12.9%; in the assay on A498 renal, 84.9%; in the assay on CCRF-CEM leukemia, 33.6%; with MOLT-4 leukemia, 46.6%.

For the origin of these results see PubChem BioAssay (NCI).
